# PrPC surface inh = reduces human prion protein on the cell surface; inhibition, % at 13.8 µM; AID 720596; cell surface PrPC, TR-FRET read-out; P04156; hit rate 0.43% among 370,000; in the data active = inhibition above about 24%; note: 0% = median of the test wells and 100% = reference compound wells
# FBA Mtb inh = Mtb fructose-bisphosphate aldolase inhibition | hit rate 2.3% among 360,000 | AID 588726 | P9WQA3 | purified M. tuberculosis FBA, fluorescence read-out | inhibition, % at 1 µM; in the data active = inhibition above about 27%;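 note: 0% = vehicle and 100% = reference inhibitor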
# Target sequence (P9WQA3 whole entry, looked up): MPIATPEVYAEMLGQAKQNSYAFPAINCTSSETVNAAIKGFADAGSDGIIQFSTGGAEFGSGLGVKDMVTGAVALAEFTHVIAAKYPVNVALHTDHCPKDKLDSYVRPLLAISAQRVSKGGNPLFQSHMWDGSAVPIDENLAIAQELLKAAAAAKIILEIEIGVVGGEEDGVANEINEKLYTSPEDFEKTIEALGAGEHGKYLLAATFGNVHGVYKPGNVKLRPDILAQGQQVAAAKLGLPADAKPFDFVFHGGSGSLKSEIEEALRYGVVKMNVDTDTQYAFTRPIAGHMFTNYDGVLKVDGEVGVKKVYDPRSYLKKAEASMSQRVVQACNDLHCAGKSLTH
# PrP UTR inh = suppresses PrP 5' UTR mRNA reporter expression; AID 488862; hit rate 0.35% among 340,000; cell-based PrP 5' UTR mRNA reporter, plate reader; inhibition, % (no concentration beside the values); in the data active = inhibition above about 52%; note: 0 = median of the neutral control wells
# PfHsp40 rescue = restores yeast growth despite PfHsp40 toxicity | S. cerevisiae expressing PfHsp40, growth rescue, ATP luminescence | growth rescue, % at 12.5 µM | hit rate 0.68% among 340,000 | AID 504582; in the data active = growth rescue above about 28%, passing the limit was not always enough;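 note: yeast W303a lacking pdr1 and pdr3 grown in galactose medium; growth measured after three days at 30 °C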
# BJeLR viability = BJeLR cell viability loss | BJeLR (HRASV12) viability, CellTiter-Glo ATP luminescence, 48 h | inhibition, % (no concentration beside the values) | hit rate 0.17% among 300,000 | AID 1554; in the data active = inhibition above about 50%
# GDH-TPI counter = counter-screen for M. tuberculosis FBA inhibitors: GDH-TPI coupled enzymes; inhibition, % at 4.8 µM; AID 588335; hit rate 1.2% among 360,000; GDH-TPI coupled enzyme counterscreen, NADH absorbance; in the data active = inhibition above about 30%;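 note: 0% = DMSO wells and 100% = wells lacking the enzyme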
# The depositor's hits bear a star; . = no result given; + = active, no number. Only some compounds are listed: those with a hit (about 4.5% of all), similar ones and a draw of the others.
SMILES,PrPC surface inh,FBA Mtb inh,PrP UTR inh,PfHsp40 rescue,BJeLR viability,GDH-TPI counter
O=C(N/N=C/c1c(O)n(-c2ccccc2Cl)c(=O)c2ccccc12)C1COc2ccccc2O1 (centres undefined),.,34.4*,-37.2,4.4,-1.4,15.1
Cc1noc(/C=C/N(C)C)c1S(=O)(=O)N1CCCC(C(=O)Nc2ccccc2F)C1 (centres undefined),-6.6,0.1,3.2,0.0,4.2,46.5*
N/C(=N\N=C/c1ccc(-c2ccc(O)c(C(=O)O)c2)o1)N[N+](=O)[O-],-12.3,4.1,-21.4,0.2,-0.7,58.3*
CCN(CC)c1ccc(/C=C2/C(=O)NC(=O)N(CC3CCCO3)C2=O)cc1 (centres undefined),-5.2,-0.8,-22.1,0.6,-3.3,39.8*
CC(C)n1cc(-c2ccc(Cl)cc2)cc(C#N)c1=O,1.2,3.5,5.6,0.0,-7.3,8.2
COc1ccc(/C=N/NC(=O)c2nc(-c3ccccc3)n(-c3ccccc3)n2)cc1,2.8,1.3,6.6,-0.4,-11.2,33.3*
S=c1[nH]nc(-c2n[nH]c3c2CCC3)n1N=Cc1c2ccccc2cc2ccccc12,-9.9,.,.,.,.,.
CC(C)C(=O)Nc1ccc2nn(-c3ccc(F)cc3)nc2c1,.,91.5*,-80.0,-1.8,-6.3,9.6
CCc1cc2c(-c3ccccc3)cc(=O)oc2cc1OC(C)C(=O)NCC1CCC(C(=O)O)CC1 (centres undefined),4.9,1.8,-34.8,14.5,-1.7,15.3
O=C(Cc1ccccc1F)c1ccc(O)cc1O,-5.0,-4.2,-9.9,-2.1,3.1,25.2
N#CCC[C@@H]1CC[C@]2(CCCN(C(=O)C3CCCCC3)C2)O1,-5.5,.,.,.,.,.
Cc1cccc(C(=O)NNC(=S)NC(=O)c2ccccc2)c1,-6.1,-2.6,-3.7,127.2*,0.3,8.4
CC(C)(NO)/C(=N\O)c1ccccc1,-0.5,53.8*,-10.3,-0.2,2.3,-6.0
CCCn1c(N)c(C(=O)CSc2nc(C)cs2)c(=O)[nH]c1=O,-3.4,1.8,-5.6,26.5*,4.3,10.5
CC(=O)Nc1cc(C(F)(F)F)ccc1N1CCOCC1,-2.5,-0.5,-28.0,-0.6,9.3,7.4
O=C(COc1ccc(F)cc1Cl)Nc1nnc(-c2ccc(F)c(F)c2)o1,-5.1,.,.,.,.,.
Nc1nc(NCCN2CCOCC2)nc(NCc2ccccc2)c1[N+](=O)[O-],3.0,-3.3,-12.9,0.4,8.5,48.3*
Oc1ccc(Cl)cc1/C=N/c1nccs1,-4.3,3.2,-43.8,1.3,7.2,13.1
Oc1ccc(O)c(C=NNC(=S)NC2CC3CC2C2C=CCC32)c1 (centres undefined),-8.0,2.4,.,.,.,31.0*
CC(C)NC(=O)c1ccc2c(c1)nnn2C,-0.4,0.5,-3.8,-1.8,-3.2,-2.2
O=c1nc2scc(-c3ccccc3)n2c2ccccc12,1.6,4.7,-6.5,-0.6,-7.6,35.8*
O=C(c1ccc(O)c(Br)c1)c1cc(Br)ccc1O,-6.2,-5.1,-32.2,7.9,.,34.9*
COC(=O)[C@@]1(Cc2ccc(F)cc2)[C@H]2c3cc(C(=O)N4CCCC4)n(Cc4cc(F)cc5c4OCOC5)c3C[C@H]2CN1C(=O)c1ccccc1,-4.4,.,.,.,.,.
CCOC(=O)c1c(N)n(CCOC(=O)c2cccs2)c2nc3ccccc3nc12,6.2,172.5*,-8.8,-1.1,0.2,18.0
Cc1cccc(C2=NN(c3ccc(Br)cc3)[C@@H](C(=O)N3CCOC3=O)[C@@H]2c2ccc(Cl)cc2)c1,.,70.2*,-23.1,1.4,.,0.9
SMILES,PrPC surface inh,FBA Mtb inh,PrP UTR inh,PfHsp40 rescue,BJeLR viability,GDH-TPI counter
Cc1nn(CC#N)c(=O)n1-c1ccc(C(C)C)cc1,-6.2,0.2,-5.8,-1.1,2.9,4.9
Cc1cc(C)nc(SCc2ccc(C(=O)N/N=C/c3cccc(O)c3O)cc2)n1,6.0,-2.6,-14.0,126.3*,-1.5,7.9
CCCC(NC(=O)COc1cc2c(c3oc(=O)cc(C)c13)CCC(C)(C)O2)C(=O)O (centres undefined),2.9,127.5*,-22.8,3.7,-5.7,7.6
O=C(O)c1ccc(/C=N/N2CCN(c3ccccc3)CC2)cc1,-5.7,-1.4,-35.9,0.3,0.7,10.1
COC(=O)c1ccc(C(=O)OC)c(NC(=O)CSCC(=O)O)c1,2.9,0.8,-23.8,-0.3,3.7,5.7
C[C@H]1CN([C@@H](C)CO)C(=O)CCCn2cc(nn2)CO[C@@H]1CN(C)C(=O)c1ccc2ccn(C)c2c1,-10.6,.,.,.,.,.
Oc1ccc(C=NN=Cc2ccco2)c(O)c1,-1.7,-3.3,-51.1,-2.5,.,40.5*
Cc1cc(Cl)ccc1OCC(=O)N/N=C/c1ccc[nH]1,1.9,.,.,.,.,.
Nc1[nH]c(=O)[nH]c(=O)c1N=Cc1ccccc1,.,43.1*,-9.8,-0.4,.,6.9

# Screens (PubChem)
